Screening results: PubChem BioAssay, National Center for Advancing Translational Sciences (NCATS)
Most compounds without a hit are left out; they make up all but 20% or so of the library.
HCMV inh: human cytomegalovirus inhibition | HFF cells, HCMV-luciferase reporter, 72 h; stronger effect = lower value | activity change, negative = inhibition, % at 57.5 µM | actives 4.5% (n = 410,000) | AID 1259415; in the data active = activity change below about -60%; inconclusive = no clear call, values can overlap the other calls; inactive = above about -39%
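Two-dose cell screen: HFF monolayers treated with compounds and infected with luciferase-expressing HCMV at 1 PFU/cell, 72 h at 37C, then lysed for luciferase measurement.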
Pf growth 48h: inhibits P. falciparum growth in the first generation, 48 h; P. falciparum luciferase growth in erythrocytes, 48 h; Potency, µM (highest dose often 28.7 µM), hits mostly inhibitors; actives 5.9% (n = 310,000); AID 504832
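Luciferase-expressing parasites in RBCs, 2% Hct / 0.1% parasitemia final; RPMI 1640 + 0.5% Albumax; 37 C, 5% CO2, one generation; luminescence read-out, lower signal = inhibition.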
Pf growth 96h: P. falciparum growth inhibition at 96 hour, primary screen for plastid delayed-death inhibitors; P. falciparum luciferase reporter growth, 96 h; Potency, µM (top dose mostly 28.7 µM), hits mostly inhibitors; actives 6.9% (n = 320,000); AID 504834
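Parasite growth measured via integrated firefly luciferase reporter in P. falciparum. Infected erythrocytes at 2% hematocrit, 0.05% parasitemia final were treated 96 hours at 37 C under 5% CO2, and luminescence was read.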
Shiga toxin inh: blocks Shiga toxin action in Vero cells; Vero cells, Shiga toxin protein synthesis inhibition reporter; inhibition, % at 38.7 µM; actives 9.2% (n = 290,000); in the data active = inhibition mostly above about 28%, no sharp cut-off; inactive = mostly below about 43%
CHX counter: counter-screen for Shiga toxin inhibitors: cycloheximide protein synthesis inhibition | actives 12% (n = 300,000) | cell reporter, cycloheximide protein synthesis inhibition counterscreen | max response, %; in the data active = max response mostly above about 13%, no sharp cut-off; inactive = mostly below about 14%; also: read at 38.3 µM for the half of the compounds with a filed dose
A number is an active result; i = inactive; ? = inconclusive; nt = no result shown; + = active, no number. Unless noted, calls follow the shape of the dose curve; as a rule, active = well fitted inhibition curve with a large enough effect; inconclusive = small, poorly fitted or top-dose-only effect, or another doubt; inactive = no such curve, though single readings can be large or run the other way.

SMILES	HCMV inh	Pf growth 48h	Pf growth 96h	Shiga toxin inh	CHX counter
O=C(CN1CCN(c2ccccc2F)CC1)c1ccc2cc[nH]c2c1	i	nt	i	i	i
O=C(Nc1nc(-c2cccs2)cs1)c1ccc([N+](=O)[O-])o1	i	?	?	nt	nt
COc1cccc(C(=O)NC(=S)Nc2cccnc2)c1	i	i	i	42.7	25.9
O=C(CSCc1ccccn1)Nc1ccccc1	i	i	nt	37.8	22.4
Cn1c(N=Nc2ccccc2)nc2ccccc21	i	0.74µM	0.26µM	i	i
CCOc1ccc(CC(=O)Nc2c(C(=O)c3ccc(C)cc3)oc3ccccc23)cc1OCC	-62.8	nt	nt	nt	nt
COc1ccc(CNC(=O)Cn2c(=O)oc3ccccc32)cc1OC	i	i	nt	i	i
COc1ccc(NC(=O)C2CC(=O)N(C)C(=Nc3ccc4c(c3)OCO4)S2)cc1 (centres undefined)	i	10.4µM	?	i	i
Cc1ccc(-c2nc(-c3cccnc3)sc2CC(=O)Nc2ccc3nc(C)sc3c2)cc1	i	?	13µM	i	i
Cc1occc1C(=O)NNC(=S)Nc1ccccc1	i	i	i	77	35
COc1ccc(CC(=O)O/N=C(\N)c2ccccn2)cc1OC	i	i	i	54.5	34.6
O=c1c2ccccc2nc(/C=C/c2ccccc2)n1CCc1ccccc1	i	?	4.65µM	i	i
O=C(Cc1c(F)cccc1Cl)Nc1nccs1	i	i	14.7µM	i	i
CN(Cc1c(F)cccc1Cl)C(=O)c1cc2ccccc2o1	i	i	i	i	37
CN1C/C(=C\c2ccc(N3CCOCC3)cc2)C(=O)/C(=C/c2ccc(N3CCOCC3)cc2)C1	?	?	i	i	i
O=C(c1cccc([N+](=O)[O-])c1)N1CCN(C/C=C/c2ccccc2)CC1	i	?	?	i	i
C[C@@]12CC[C@H]3OC(=O)C=C3C1CC[C@@]13CC(CCC12)[C@](CO)(O[C@H]1O[C@H](CO)[C@@H](O)[C@H](O)[C@H]1O)C3 (some centres undefined)	i	i	i	nt	nt
CCOC(=O)C(C)Sc1nnc(Cc2cc(=O)[nH]c(=O)[nH]2)n1-c1ccc(Cl)cc1 (centres undefined)	nt	i	i	i	i
O=C(Nc1ccc(OC(=O)c2ccco2)cc1)c1ccco1	i	i	?	32.3	i
COc1ccc(-c2noc(CN(C)C(=O)c3ccc4c(c3)OCO4)n2)cc1	i	i	i	i	i
Cc1nc(-c2ccncc2)sc1C(=O)Nc1ccc(Br)cc1	-72	?	i	i	i
O=c1c2ccccc2nc(/C=C/c2cccnc2)n1Cc1ccccc1	-97.6	?	i	i	i
CCN(CC)CCNC(=O)c1cc(S(=O)(=O)N2CCc3ccccc32)cn1C	i	i	i	i	i
COc1cc(C(=O)OCc2ccc(C)cc2)cc(NC(=O)c2cccs2)c1OC	i	8.3µM	10µM	i	i
Cc1ccc(C(=O)/C=C/NCc2ccc(F)cc2)cc1	i	i	i	93	48
SMILES	HCMV inh	Pf growth 48h	Pf growth 96h	Shiga toxin inh	CHX counter
O=C(NCc1nnnn1-c1ccc(Cl)cc1)c1ccc(Br)o1	i	i	i	nt	nt
CN(C)c1ccnc(-n2cccc2/C=N/OCc2cccc(F)c2)c1C#N	i	nt	?	i	i
COc1ccc(CCC(=O)Nc2ccc(-c3noc(-c4ccc(OC)c(OC)c4)n3)cc2)cc1	i	?	i	i	i
COc1ccc(-c2cc3nc(C)c(CCC(=O)Nc4ccccc4C(C)=O)c(C)n3n2)c(OC)c1	i	nt	nt	nt	nt
COc1ccc(-c2cc(CNC(C)=O)on2)cc1	i	i	i	i	i
O=C1CN(C(=O)/C=C/c2ccccc2F)c2ccccc2N1	i	i	i	75.5	27.4
Cc1cc(C)c2oc(-c3ccc(C)c(NC(=S)NC(=O)/C=C/c4ccco4)c3)nc2c1	i	?	i	44	29
CC(=O)c1sc(-c2ccc(Cl)cc2)nc1C	i	i	i	53	26
O=C(Nc1ccc(F)cc1)N1CCN(C/C=C/c2ccccc2)CC1	i	?	i	i	i
COc1cccc(C(=O)Oc2ccc3c(C)cc(=O)oc3c2C(C)=O)c1	i	i	i	i	i
O=C(CSc1ccccc1)Nc1nccs1	i	i	i	50.4	28.1
Cn1cc(S(=O)(=O)N2CCc3ccccc32)cc1C(=O)NC(C)(C)C	-78.6	?	i	i	i
CCC(=O)Oc1ccc(NC(=O)c2ccco2)cc1	i	i	i	i	i
CCCOc1cccc(C(=O)NC(=S)Nc2ccccc2)c1	i	i	i	i	i
Cc1ccc(CNC(=O)c2cc3c(-c4ccc(Cl)cc4)nn(C)c3s2)o1	i	nt	?	i	i
CC1=NN2C(=N)/C(=C\c3cc(C)n(-c4cccc(C)c4)c3C)C(=O)N=C2S1	i	?	?	i	i
O=C(NCc1ccco1)/C(=C\c1ccco1)NC(=O)c1ccco1	i	i	i	i	i
Cn1c(NCc2ccccc2)nc2cnc(Nc3ccccc3Cl)cc21	i	nt	nt	nt	nt
CCOc1ccc(-c2nnn(CC(=O)NCc3ccc(C)cc3)n2)cc1	?	i	7.4µM	i	i
O=C1OCC(CO)(CO)N=C1NNc1ccccc1Cl	-66	nt	?	i	i
Nc1nc(-c2ccc3c(c2)CCO3)cs1	i	i	?	98.2	38.4
Cc1ccc(CN/C=C/C(=O)c2ccc(Br)cc2)cc1	nt	i	i	60	37
COc1cc(C2CC(=O)Nc3c2c(=O)[nH]c2nc4ccccc4n32)ccc1O (centres undefined)	i	nt	nt	nt	nt
COCCCNC(=O)c1cc2c(-c3ccc(Cl)cc3)nn(C)c2s1	i	nt	i	i	i
O=C(O)C1(Nc2ccccc2Cl)CCCC1	i	nt	nt	nt	nt
SMILES	HCMV inh	Pf growth 48h	Pf growth 96h	Shiga toxin inh	CHX counter
NS(=O)(=O)c1ccc(NC(=O)COc2ccc(S(=O)(=O)N3CCCC3)cc2)cc1	i	i	i	i	i
CC1CN(C(=O)CCC(=O)NCc2cccc(Cl)c2)c2ccccc2S1 (centres undefined)	i	nt	nt	nt	nt
CCS(=O)(=O)N1Cc2ccccc2CC1C(=O)Nc1cccc(S(=O)(=O)N(C)C)c1 (centres undefined)	i	?	?	i	i
CCCOc1ccccc1Nc1nnc(C)c(=O)[nH]1	i	i	13µM	i	i
c1ccc2c(c1)OCC(c1csc3ncnc(N4CCCCC4)c13)O2 (centres undefined)	-88	?	?	i	i
CCN(CC)C(=O)CC(c1ccc(F)cc1)c1ccc(OC)cc1 (centres undefined)	-66.8	i	?	i	i
Cc1occc1C(=O)NNC(=O)c1ccccc1F	?	i	i	i	23
NC(=O)CSc1nc2ccccc2c(=O)n1CCc1ccccc1	i	i	5.86µM	i	i
COc1ccccc1CC(=O)Nc1ccc(-c2noc(COc3ccc(Br)cc3)n2)cc1	i	nt	i	i	i
CCCN(CCC)CC(O)Cn1c2ccccc2c2ccccc21 (centres undefined)	i	?	?	i	i
